# Results reported in ChEMBL document CHEMBL1961873, “Compounds: GSK PKIS; Assays: Nanosyn kinase panel” (2012).
# Tests used:
# [1] = tested on: Tyrosine-protein kinase ABL1 (Homo sapiens), P00519 [T315I]; conditions: at 1 µM
# [2] = tested on: Tyrosine-protein kinase ABL1 (Homo sapiens), P00519 [Y253F]; conditions: at 0.1 µM
# [3] = tested on: Tyrosine-protein kinase ABL1 (Homo sapiens), P00519 [Y253F]; conditions: at 1 µM
# [4] = target: Tyrosine-protein kinase ABL1 (Homo sapiens) (UniProt P00519); conditions: at 0.1 µM
# [5] = target: Tyrosine-protein kinase ABL1 (Homo sapiens) (UniProt P00519); conditions: at 1 µM
# [6] = target: ALK tyrosine kinase receptor (Homo sapiens) (UniProt Q9UM73); conditions: at 0.1 µM
# Chain of ALK tyrosine kinase receptor (Homo sapiens) (Q9UM73 19-1620 limits assumed): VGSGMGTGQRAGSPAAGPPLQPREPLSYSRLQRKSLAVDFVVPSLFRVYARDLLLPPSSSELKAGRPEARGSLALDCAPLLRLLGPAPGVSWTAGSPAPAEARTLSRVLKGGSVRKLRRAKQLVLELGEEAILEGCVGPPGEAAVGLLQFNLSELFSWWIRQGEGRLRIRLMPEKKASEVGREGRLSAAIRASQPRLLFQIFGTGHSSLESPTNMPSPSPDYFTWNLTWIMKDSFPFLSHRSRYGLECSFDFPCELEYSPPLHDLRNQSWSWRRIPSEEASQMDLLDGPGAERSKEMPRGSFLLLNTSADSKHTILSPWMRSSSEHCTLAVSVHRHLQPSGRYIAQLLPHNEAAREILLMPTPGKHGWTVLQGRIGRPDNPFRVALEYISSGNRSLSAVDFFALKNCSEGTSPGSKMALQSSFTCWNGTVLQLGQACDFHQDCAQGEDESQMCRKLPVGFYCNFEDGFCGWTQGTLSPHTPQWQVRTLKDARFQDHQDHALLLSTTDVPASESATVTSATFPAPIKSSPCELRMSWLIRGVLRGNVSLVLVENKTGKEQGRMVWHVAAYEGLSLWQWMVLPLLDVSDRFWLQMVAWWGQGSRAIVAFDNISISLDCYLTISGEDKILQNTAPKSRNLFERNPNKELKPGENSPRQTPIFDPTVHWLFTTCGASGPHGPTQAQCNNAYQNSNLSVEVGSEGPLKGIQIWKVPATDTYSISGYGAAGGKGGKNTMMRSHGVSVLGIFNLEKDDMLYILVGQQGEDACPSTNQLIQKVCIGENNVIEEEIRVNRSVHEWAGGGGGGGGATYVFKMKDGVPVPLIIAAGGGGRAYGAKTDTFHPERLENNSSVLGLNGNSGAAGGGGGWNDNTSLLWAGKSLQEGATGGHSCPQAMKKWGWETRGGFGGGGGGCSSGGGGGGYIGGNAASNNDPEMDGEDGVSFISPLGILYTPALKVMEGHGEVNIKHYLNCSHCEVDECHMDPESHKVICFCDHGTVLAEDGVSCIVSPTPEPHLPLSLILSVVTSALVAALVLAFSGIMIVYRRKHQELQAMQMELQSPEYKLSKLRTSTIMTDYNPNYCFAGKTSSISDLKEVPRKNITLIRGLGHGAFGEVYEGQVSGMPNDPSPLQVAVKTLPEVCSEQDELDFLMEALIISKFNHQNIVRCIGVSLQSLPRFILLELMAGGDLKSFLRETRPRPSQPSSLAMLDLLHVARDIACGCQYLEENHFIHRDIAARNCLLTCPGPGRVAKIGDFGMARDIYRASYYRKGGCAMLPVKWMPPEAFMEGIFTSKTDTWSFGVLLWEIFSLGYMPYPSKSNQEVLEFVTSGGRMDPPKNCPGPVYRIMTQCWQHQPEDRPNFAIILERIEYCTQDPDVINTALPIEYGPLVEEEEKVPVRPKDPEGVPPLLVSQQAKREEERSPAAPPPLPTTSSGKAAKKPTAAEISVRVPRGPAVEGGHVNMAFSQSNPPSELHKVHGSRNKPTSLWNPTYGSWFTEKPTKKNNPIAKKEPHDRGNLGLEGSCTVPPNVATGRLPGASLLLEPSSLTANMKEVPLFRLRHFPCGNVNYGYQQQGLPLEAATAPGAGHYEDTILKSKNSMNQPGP
# [7] = target: ALK tyrosine kinase receptor (Homo sapiens) (UniProt Q9UM73); conditions: at 1 µM
# [8] = target: Tyrosine-protein kinase ABL2 (Homo sapiens) (UniProt P42684); conditions: at 0.1 µM
# Chain of Tyrosine-protein kinase ABL2 (Homo sapiens) (P42684 whole entry): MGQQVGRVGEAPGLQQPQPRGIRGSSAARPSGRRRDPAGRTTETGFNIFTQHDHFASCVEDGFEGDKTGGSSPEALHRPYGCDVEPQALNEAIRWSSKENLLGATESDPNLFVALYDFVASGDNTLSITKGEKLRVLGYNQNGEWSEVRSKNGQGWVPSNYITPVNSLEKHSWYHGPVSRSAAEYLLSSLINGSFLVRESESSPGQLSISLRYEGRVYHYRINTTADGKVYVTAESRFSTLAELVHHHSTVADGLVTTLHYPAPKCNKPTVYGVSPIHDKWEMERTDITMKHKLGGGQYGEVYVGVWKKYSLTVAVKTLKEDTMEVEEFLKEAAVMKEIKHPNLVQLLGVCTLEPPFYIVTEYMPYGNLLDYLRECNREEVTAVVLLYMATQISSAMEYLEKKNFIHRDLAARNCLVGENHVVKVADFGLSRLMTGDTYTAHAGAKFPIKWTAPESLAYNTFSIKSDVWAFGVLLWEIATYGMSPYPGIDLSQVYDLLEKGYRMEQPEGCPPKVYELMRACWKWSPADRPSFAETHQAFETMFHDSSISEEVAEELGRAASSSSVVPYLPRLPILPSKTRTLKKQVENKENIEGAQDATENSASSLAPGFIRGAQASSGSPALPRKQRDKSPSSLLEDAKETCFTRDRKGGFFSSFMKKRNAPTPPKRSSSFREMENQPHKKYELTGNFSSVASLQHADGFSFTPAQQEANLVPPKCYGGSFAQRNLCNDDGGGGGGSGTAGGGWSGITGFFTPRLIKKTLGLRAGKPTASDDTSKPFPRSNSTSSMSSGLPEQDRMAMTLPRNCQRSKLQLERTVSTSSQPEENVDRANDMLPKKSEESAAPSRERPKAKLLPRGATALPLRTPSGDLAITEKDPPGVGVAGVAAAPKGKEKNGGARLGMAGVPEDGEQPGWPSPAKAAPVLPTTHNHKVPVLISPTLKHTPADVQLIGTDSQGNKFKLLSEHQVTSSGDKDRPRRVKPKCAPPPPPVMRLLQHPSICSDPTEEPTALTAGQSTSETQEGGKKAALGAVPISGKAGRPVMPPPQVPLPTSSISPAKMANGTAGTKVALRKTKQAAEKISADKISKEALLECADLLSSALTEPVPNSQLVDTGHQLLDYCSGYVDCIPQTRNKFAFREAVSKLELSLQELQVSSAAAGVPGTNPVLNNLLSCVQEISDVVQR
# [9] = target: Tyrosine-protein kinase ABL2 (Homo sapiens) (UniProt P42684); conditions: at 1 µM
# [10] = target: Tyrosine-protein kinase receptor UFO (Homo sapiens) (UniProt P30530); conditions: at 0.1 µM
# Chain of Tyrosine-protein kinase receptor UFO (Homo sapiens) (P30530 whole entry): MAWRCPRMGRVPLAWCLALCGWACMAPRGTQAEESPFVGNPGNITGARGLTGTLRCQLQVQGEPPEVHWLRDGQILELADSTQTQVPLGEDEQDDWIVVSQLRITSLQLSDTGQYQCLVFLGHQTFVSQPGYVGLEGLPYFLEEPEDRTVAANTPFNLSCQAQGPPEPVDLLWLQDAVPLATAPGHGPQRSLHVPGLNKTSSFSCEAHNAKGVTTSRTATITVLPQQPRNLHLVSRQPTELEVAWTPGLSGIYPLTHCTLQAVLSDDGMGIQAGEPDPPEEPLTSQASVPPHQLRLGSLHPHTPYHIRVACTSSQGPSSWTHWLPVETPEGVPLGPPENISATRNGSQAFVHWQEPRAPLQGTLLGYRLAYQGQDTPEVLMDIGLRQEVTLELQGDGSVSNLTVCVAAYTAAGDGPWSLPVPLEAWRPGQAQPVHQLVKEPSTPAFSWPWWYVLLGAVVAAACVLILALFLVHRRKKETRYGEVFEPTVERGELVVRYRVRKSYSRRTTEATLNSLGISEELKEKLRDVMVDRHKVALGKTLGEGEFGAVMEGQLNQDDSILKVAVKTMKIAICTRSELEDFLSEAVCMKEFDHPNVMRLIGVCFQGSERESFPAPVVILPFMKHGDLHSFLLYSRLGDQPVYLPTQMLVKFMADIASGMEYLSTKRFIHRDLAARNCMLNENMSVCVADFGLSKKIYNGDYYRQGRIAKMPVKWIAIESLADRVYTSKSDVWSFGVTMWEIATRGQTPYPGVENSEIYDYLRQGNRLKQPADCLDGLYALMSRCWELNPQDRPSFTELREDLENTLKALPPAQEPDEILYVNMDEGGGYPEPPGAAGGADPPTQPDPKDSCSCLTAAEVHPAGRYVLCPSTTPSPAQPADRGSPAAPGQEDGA
# [11] = target: Tyrosine-protein kinase receptor UFO (Homo sapiens) (UniProt P30530); conditions: at 1 µM
# [12] = target: Tyrosine-protein kinase Blk (Homo sapiens) (UniProt P51451); conditions: at 0.1 µM
# Chain of Tyrosine-protein kinase Blk (Homo sapiens) (P51451 2-505 limits assumed): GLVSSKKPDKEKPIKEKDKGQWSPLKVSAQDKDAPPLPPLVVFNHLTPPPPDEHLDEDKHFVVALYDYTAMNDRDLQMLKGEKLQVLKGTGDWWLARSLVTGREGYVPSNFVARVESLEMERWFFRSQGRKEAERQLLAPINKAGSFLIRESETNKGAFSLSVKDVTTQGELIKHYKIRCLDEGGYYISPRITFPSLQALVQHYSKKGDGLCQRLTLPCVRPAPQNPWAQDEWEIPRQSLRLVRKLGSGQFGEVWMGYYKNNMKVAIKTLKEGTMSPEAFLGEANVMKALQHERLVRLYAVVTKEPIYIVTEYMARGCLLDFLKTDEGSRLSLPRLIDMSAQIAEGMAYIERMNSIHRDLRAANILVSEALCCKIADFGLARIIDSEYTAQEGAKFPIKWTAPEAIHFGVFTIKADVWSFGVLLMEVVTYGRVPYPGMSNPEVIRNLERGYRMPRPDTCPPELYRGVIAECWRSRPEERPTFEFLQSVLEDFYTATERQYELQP
# [13] = target: Tyrosine-protein kinase Blk (Homo sapiens) (UniProt P51451); conditions: at 1 µM
# [14] = target: T1, Cytoplasmic tyrosine-protein kinase BMX (Homo sapiens) (UniProt P51813); conditions: at 0.1 µM
# T1 sequence (whole entry): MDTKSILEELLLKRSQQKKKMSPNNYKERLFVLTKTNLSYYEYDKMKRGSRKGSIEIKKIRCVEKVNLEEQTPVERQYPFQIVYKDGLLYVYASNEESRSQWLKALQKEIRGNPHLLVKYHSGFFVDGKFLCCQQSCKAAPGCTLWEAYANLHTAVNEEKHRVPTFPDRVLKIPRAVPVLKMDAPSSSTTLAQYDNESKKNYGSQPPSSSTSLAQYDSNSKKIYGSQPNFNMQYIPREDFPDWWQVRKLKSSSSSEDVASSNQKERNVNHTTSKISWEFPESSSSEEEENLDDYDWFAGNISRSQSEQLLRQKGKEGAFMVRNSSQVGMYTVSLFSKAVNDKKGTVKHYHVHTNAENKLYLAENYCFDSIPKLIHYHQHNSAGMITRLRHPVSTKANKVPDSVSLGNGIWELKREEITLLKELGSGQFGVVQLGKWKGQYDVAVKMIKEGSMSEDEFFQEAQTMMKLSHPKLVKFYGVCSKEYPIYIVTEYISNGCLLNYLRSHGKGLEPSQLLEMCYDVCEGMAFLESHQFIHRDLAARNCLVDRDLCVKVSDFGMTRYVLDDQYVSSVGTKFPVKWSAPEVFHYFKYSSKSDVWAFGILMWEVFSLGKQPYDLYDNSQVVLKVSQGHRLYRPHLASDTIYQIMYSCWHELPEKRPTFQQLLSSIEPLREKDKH
# [15] = target: T1, Cytoplasmic tyrosine-protein kinase BMX (Homo sapiens); conditions: at 1 µM
# [16] = target: Protein-tyrosine kinase 6 (Homo sapiens) (UniProt Q13882); conditions: at 0.1 µM
# Chain of Protein-tyrosine kinase 6 (Homo sapiens) (Q13882 whole entry, looked up): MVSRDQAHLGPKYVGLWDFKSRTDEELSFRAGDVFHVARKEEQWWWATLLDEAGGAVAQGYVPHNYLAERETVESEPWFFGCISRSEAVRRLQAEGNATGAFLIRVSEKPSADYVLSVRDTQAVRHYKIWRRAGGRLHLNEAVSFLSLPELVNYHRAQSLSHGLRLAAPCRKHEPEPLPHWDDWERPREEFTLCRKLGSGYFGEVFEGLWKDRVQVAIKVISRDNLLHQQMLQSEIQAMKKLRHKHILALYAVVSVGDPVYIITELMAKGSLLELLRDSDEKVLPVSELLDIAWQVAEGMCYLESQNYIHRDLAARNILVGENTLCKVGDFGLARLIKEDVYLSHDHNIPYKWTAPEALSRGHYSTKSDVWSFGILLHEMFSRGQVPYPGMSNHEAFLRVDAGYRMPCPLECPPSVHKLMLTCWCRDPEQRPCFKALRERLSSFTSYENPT
# [17] = target: Protein-tyrosine kinase 6 (Homo sapiens) (UniProt Q13882); conditions: at 1 µM
# [18] = target: Tyrosine-protein kinase BTK (Homo sapiens) (UniProt Q06187); conditions: at 0.1 µM
# [19] = target: Tyrosine-protein kinase BTK (Homo sapiens) (UniProt Q06187); conditions: at 1 µM
# [20] = target: Tyrosine-protein kinase CSK (Homo sapiens) (UniProt P41240); conditions: at 0.1 µM;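 further: value given is the averaged percent inhibition of CSK kinase activity, from the GSK PKIS kinase inhibitor set screening panel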
# Chain of Tyrosine-protein kinase CSK (Homo sapiens) (P41240 2-450 limits assumed): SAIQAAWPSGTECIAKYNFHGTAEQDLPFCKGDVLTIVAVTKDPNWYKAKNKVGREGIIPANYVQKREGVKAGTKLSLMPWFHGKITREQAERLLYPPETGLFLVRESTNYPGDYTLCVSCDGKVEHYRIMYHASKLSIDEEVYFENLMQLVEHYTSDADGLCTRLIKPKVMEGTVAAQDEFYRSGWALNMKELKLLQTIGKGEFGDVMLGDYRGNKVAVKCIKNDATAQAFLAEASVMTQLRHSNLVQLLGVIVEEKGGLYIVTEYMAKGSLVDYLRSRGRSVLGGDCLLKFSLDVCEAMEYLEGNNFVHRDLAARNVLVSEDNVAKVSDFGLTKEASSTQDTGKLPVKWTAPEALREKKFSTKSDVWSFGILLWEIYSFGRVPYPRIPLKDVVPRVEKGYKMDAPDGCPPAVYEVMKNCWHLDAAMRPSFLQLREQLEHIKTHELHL
Compound,inhibition [1] [%],inhibition [2] [%],inhibition [3] [%],inhibition [4] [%],inhibition [5] [%],inhibition [6] [%],inhibition [7] [%],inhibition [8] [%],inhibition [9] [%],inhibition [10] [%],inhibition [11] [%],inhibition [12] [%],inhibition [13] [%],inhibition [14] [%],inhibition [15] [%],inhibition [16] [%],inhibition [17] [%],inhibition [18] [%],inhibition [19] [%],inhibition [20] [%]
CC1=C(C(=O)Nc2ccc3[nH]ncc3c2)C(c2ccc3ccccc3c2)CC(=O)N1 (stereo not given),22.1,4,5.47,2.85,7.38,2.78,7.11,3.07,8.71,-2.62,-3.18,13.4,58.5,-1.63,3.91,3.76,6.55,0.23,11.4,4.44
COc1ccc(COc2ccc(Cc3cnc(N)nc3N)cc2OC)cc1,-2.04,3.15,0.75,3.16,7.34,-0.54,0.01,3.27,5.98,4.25,8.25,0.45,0.47,0.39,2.06,-1.66,-1.6,0.23,3.61,0.54
COc1cc(C)c(NC(=O)CN(C)C)cc1Nc1nc(Nc2cccc(F)c2C(N)=O)c2cc[nH]c2n1,0.49,3.3,-0.09,1.95,4.55,97.8,88.9,1.11,-0.02,17.6,63.7,0.68,4.45,0.07,2.64,3.06,23.8,0.31,0.16,1.05
CC1=C(C(=O)Nc2ccc3[nH]ncc3c2)C(c2ccc(Cl)c(Cl)c2)CC(=O)N1 (stereo not given),2.96,2.96,0.52,2.43,7.38,0.6,3.88,2.19,3.97,-2.18,-5.55,1.97,18.3,-1.91,2.22,3.17,3.02,0.53,3.13,1.65
CS(=O)(=O)CCN(CC#N)Cc1ccc(-c2ccc3ncnc(Nc4ccc(OCc5cccc(F)c5)c(Cl)c4)c3c2)o1,-0.34,2.36,1.9,-2.3,-2.95,-2.83,-0.48,-2.62,-1.72,-6.1,-5.07,-2.59,-2.7,1.65,3.9,2.35,4.81,-4.96,-5.01,3.24
NCc1ccc(-c2nc(-c3ccc(Cl)c(O)c3)c(-c3ccncc3)[nH]2)cc1,24.2,12.6,54.6,6.87,53.1,-0.45,2.22,9.17,55.8,-4.39,3.04,0.72,10.4,12.4,28.9,13.9,58.7,1.91,6.57,-0.21
NC(=O)c1ccc(-c2nc(-c3ccccn3)c(-c3ccc4c(c3)OCO4)[nH]2)cc1,2.56,1.74,2.37,1.82,6.95,1.12,2.39,1.95,6.03,-3.37,-1.2,1.51,3.67,6,2.22,1.72,1.4,-0.29,0.83,5.75
COc1ccc(-c2nn3ncccc3c2-c2ccnc(Nc3ccc(Cl)c(C(F)(F)F)c3)n2)cc1,4.57,2.03,6.35,2.26,10.3,1.83,2.05,2.64,9.44,-2.69,-2.97,1.79,2.85,2.75,2.33,3.82,4.81,0.66,0.36,-0.37
COc1ccc(-c2coc3ncnc(N)c23)cc1,2.72,4.98,10.8,3.7,12,4.4,3.97,3.42,8.31,-5.99,-2.11,1.6,5.06,7.73,6.07,3.81,11.8,0.04,2.7,2.45
CCn1c(-c2nonc2N)nc2cncc(C(=O)N3CC[C@H](N)C3)c21,3.27,2.94,3.51,4.28,4.33,3.95,3.52,5.33,7.29,-5.66,-4.01,2.69,3.09,2.23,0.56,4.5,8.63,-0.23,-1.15,5.91
CNC(=O)c1cncc(/C=C/c2c(Cl)cccc2Cl)c1,4.22,12.5,54.5,8.37,40.5,6,9.12,7.46,35.7,-6.04,-1.76,-1.91,5.69,4.95,22.8,13.5,56,-3.87,0.37,0.49
COc1cc2ncn(-c3cc(OCc4ccccc4Cl)c(C(N)=O)s3)c2cc1OC,27.1,4.62,32.7,3.59,32.2,1.53,5.8,1.8,21.1,0.24,2.44,1,23.1,1.94,4.4,0.65,7.77,-0.87,1.14,0.5
CCn1c(-c2nonc2N)nc2ccncc21,-0.3,-0.36,1.17,1.53,3.89,1.59,1.87,2.85,-1.97,-1.17,1.22,0.68,2.01,3.88,-0.38,-0.74,-3.65,-0.43,1.46,-1.68
